About 13,000 (27%) of roughly 48,000 compounds showed an effect of 50% or more. This is one part of the list.
tested on: Wolbachia pipientis; test: Anti-Wolbachia Cell-Based Screen; assay type: functional; parameters: scale not given: in the data most compounds retested in dose-response had high values; details: 5 µM

| SMILES | Percent Effect [%] |
| --- | --- |
| Cc1ccc(C(=O)Nc2ccc(N3CCC(O)CC3)c(C#N)c2)s1 | -23.53 |
| Cc1ccc(CN2CCNC(=O)C2CC(=O)N2CCSCC2)o1 (centres undefined) | -50.4 |
| Cn1ncc2c(NCCC34CCCN3CCC4)nc(C3CCCC3)nc21 | 4.055 |
| OCCCN1CCc2onc(C(c3ccccc3)c3ccccc3)c2C1 | 6.435 |
| CCc1cc(N[C@H]2CCC[C@H]2CO)n2nccc2n1 | -20.55 |
| Cc1cc(C(=O)N2CCCC(Cn3cc(C4CC4)nn3)C2)nc(C)n1 (centres undefined) | -17.66 |
| O=C(NCc1cccnc1N1CCCCC1)c1ccc2c(c1)OCO2 | 108.4 |
| CCOC(=O)N1CCC(NCC2CCN(c3cnn(C)c(=O)c3)C2)CC1 (centres undefined) | -6.682 |
| CC(C)c1ccc(/C=C/CC(=O)NC2CCN(C(N)=O)CC2)cc1 | -28.76 |
| Cc1ccc(-n2cc(C(=O)N3CCn4c(C)nnc4C3)nn2)cc1 | 111.3 |
| Cc1ccc(CNC2(Cc3cc(CC(C)C)on3)COC2)o1 | 0.7021 |
| CSCC1CCN(c2nc(N)ncc2C)CC1 | -31.92 |
| CCc1noc(C(C)N2CCN(Cc3nc(C)c(C)o3)CC2)n1 (centres undefined) | 17.35 |
| CO[C@H]1COCCN(C(=O)c2cc(C)oc2C(F)(F)F)C1 | -0.5452 |
| Cc1cc(O)nc(C2CCCN(CCO)C2)n1 (centres undefined) | 175.9 |
| O=C(NCCc1ccccc1)C1CCCN(c2ccc3nncn3n2)C1 (centres undefined) | 7.633 |
| CSC(C)C(=O)N1CCC(Oc2cc(C)ccc2F)(C(=O)O)CC1 (centres undefined) | -19.74 |
| COc1cc(NC(=O)N(C)CCC2CC2)ncn1 | 6.653 |
| CCN(CCN1CCOCC1)C(=O)c1cccnc1 | -15.37 |
| Cc1nccn1-c1cccc(C2CCCN(C3CCCCC3)C2)n1 (centres undefined) | -27.27 |
| CN(C)c1ccc(CC(=O)N2C[C@H](C3CC3)[C@@H](N)C2)cc1 | -4.487 |
| CCCc1nc(CN(CC)C(=O)c2ccc(OC)c(OC)c2)no1 | -5.69 |

| SMILES | Percent Effect [%] |
| --- | --- |
| Cc1nc(NC(=O)CCN2C(=O)c3ccccc3NC2C(C)C)sc1C (centres undefined) | 126.1 |
| COc1c(CNC2CCc3cc(Cl)ccc32)c(C)nn1C (centres undefined) | 202 |
| Cc1ccc(OCC(=O)Nc2cnccc2SCCCO)cc1C | -7.18 |
| CCC(C(=O)NCc1ccncc1)N(c1cccc(C)c1)S(C)(=O)=O (centres undefined) | -0.3468 |
| CC(C)(NCc1cccc(O)c1)c1ccc2c(c1)OCO2 | 4.523 |
| O=C(NC1CC1)N(CCc1ccccc1)C1CCOC1 (centres undefined) | -8.792 |
| Cc1nc(C2CCCN2CC(=O)N(Cc2ccsc2)C2CC2)no1 (centres undefined) | -3.982 |
| Cc1ncsc1CCN(C)C(=O)CN1CCOc2ccccc2C1 | 0.429 |
| O=C(c1cnc(-c2ccccn2)s1)N1CCCC1Cn1cccn1 (centres undefined) | 117.3 |
| CN(C)CC1(O)CCN(S(=O)(=O)c2ccc(F)c(F)c2)C1 (centres undefined) | -14.25 |
| Cc1ccc(CNCC2Cn3nncc3CO2)s1 (centres undefined) | 98.39 |
| O=S1(=O)c2cccnc2OC(Cc2ccccc2)CN1CC1CC1 (centres undefined) | 92.92 |
| CCn1cnnc1CNC(=O)Cc1ccc2c(c1)OCCO2 | 101.5 |
| COc1ccc(CN2CCO[C@H]3CN(C4CCC4)CC[C@H]3C2=O)cc1.O=C(O)C(F)(F)F | -4.57 |
| O=S1(=O)CCC(c2nnc(-c3cnc4onc(C5CC5)c4c3)o2)C1 (centres undefined) | -6.363 |
| Cn1cc(N2CCC(Nc3ccc4nccnc4n3)C2=O)cn1 (centres undefined) | -8.237 |
| COc1ccc(CN2CC[C@@]3(C2)[C@H](O)CN(C)S3(=O)=O)cc1F | 137.9 |
| CS(=O)(=O)N1CC[C@H]2OCC[C@@]2(C(=O)NCc2ccccn2)C1.O=C(O)C(F)(F)F | 125.2 |
| CC(C)NC(=O)CCNC(=O)c1cc(F)ccc1NS(C)(=O)=O | -9.152 |
| COc1ccc(F)c(CNC2CCCc3nc(N(C)C)ncc32)c1 (centres undefined) | 96.62 |
| CC(C)=CCN1C[C@H]2CC[C@@H]1CN(C(=O)CCc1n[nH]c(C)n1)C2 | -19.43 |
| CCN1CCc2c(sc3c2C(=O)NC(/C=C\c2ccccc2)N3)C1 (centres undefined) | 141.7 |

| SMILES | Percent Effect [%] |
| --- | --- |
| CCN1CCN(C2CCN(C(C(N)=O)c3ccc(F)cc3)CC2)C1=O (centres undefined) | -3.81 |
| CC(NCc1ccc(F)cc1)c1ccc(S(C)(=O)=O)cc1 (centres undefined) | 8.945 |
| CCN(CC)[C@@H]1CN(Cc2ccc(C)o2)[C@@H]2CCCO[C@H]12 | -8.708 |
| CC(=O)N1CCN(Cc2ccc(F)cc2)CC2(CC(=O)N(C)C2)C1.O=C(O)C(F)(F)F (centres undefined) | 98.03 |
| Cn1cc(CN2C[C@@H]3OCCN(CC4CCCC4)[C@@H]3C2)cn1 | -2.926 |
| CS(=O)(=O)NC1CCCN(C(=O)Nc2cccnc2N2CCCC2)C1 (centres undefined) | 111.1 |
| Cc1ccc(S(=O)(=O)NCC(C)C#N)cc1Br (centres undefined) | -32.7 |
| CC(C)NC(=O)[C@H]1C[C@@H]2[C@@H](C1)OCCN2Cc1ccco1.O=C(O)C(F)(F)F | 1.513 |
| COCCN1CCCc2sc(C(=O)Nc3ccc(C)nc3)nc21.O=C(O)C(F)(F)F | 8.218 |
| CCOCC1CN(C(=O)c2ccoc2)Cc2cnn(C)c21 (centres undefined) | 92.74 |
| O=C(NCCc1ccsc1)Nc1cccnc1N1CCCC1 | 0.6987 |
| N#Cc1ccnc(N2CCN(CC(O)c3cc(F)ccc3F)CC2)c1 (centres undefined) | -0.2819 |
| Cl.Cl.O=C(CN1CCN(CC(O)C2CC2)CC1)NCc1ccccc1 (centres undefined) | 118.5 |
| CCc1nc(NCCCOC)c2c(n1)c(C)nn2C | 12.69 |
| Cc1ncsc1C(=O)NCCN1CCCCCC1=O | 95.46 |
| O=C(O)C(F)(F)F.c1cncc(CN2Cc3nccn3CC(Cn3cncn3)C2)c1 (centres undefined) | 126.5 |
| CCn1c(Cn2ccnc2)nnc1C1CCN(Cc2ccc(C)o2)CC1 | -1.566 |
| Cc1[nH]c(-c2ccccc2)nc1C(=O)N1CCc2[nH]cnc2C1C(=O)O (centres undefined) | -27.35 |
| Cc1ccc(C(=O)NC2CCN(C(=O)NCc3ccccn3)CC2)o1 | 118.1 |
| Cn1ncc(C2CC(=O)NCc3nc4sccn4c32)c1C1CC1 (centres undefined) | -19.57 |
| CCc1ccc(S(=O)(=O)Nc2cnc(N3CCOCC3)nc2)cc1 | 1.019 |
| Cc1nc(C2CCCN(C(=O)COCc3ccccc3Cl)C2)no1 (centres undefined) | -13.21 |

| SMILES | Percent Effect [%] |
| --- | --- |
| CC(C)N1CCC(CNCc2c[nH]nc2C(C)(C)C)C1 (centres undefined) | 9.105 |
| CN1CCC(Cc2noc(CC3CC3)n2)CC1 | 7.965 |
| O=C(O)C(F)(F)F.O=C(c1ccccc1)N1C[C@@H]2CCCO[C@@H]2[C@H](N2CCOCC2)C1 | -6.046 |
| O=C(CN1CCN(CC2CCOc3ccccc3C2)CC1)N1CCCC1 (centres undefined) | 1.365 |
| CC(NC(=O)CN1CCN(Cc2ccc(Br)s2)CC1)c1ccccc1 (centres undefined) | -2.941 |
| CCS(=O)(=O)N1Cc2ncn(C)c2C(COCC2CCOCC2)C1.O=C(O)C(F)(F)F (centres undefined) | -11.73 |
| c1ccc(-c2nnc(CN3CCCC3Cn3cncn3)o2)cc1 (centres undefined) | 126.9 |
| Cc1ccccc1-c1cncc(C2CCN(C(=O)CN(C)C)CC2)n1 | -14.47 |
| COc1cnc(N2CCN(C)CC2)nc1-c1ccnn1C | -15.65 |
| CC(C)(C)SCC(=O)Nc1cc(-n2nnnc2C2CC2)ccc1F | -2.902 |
| Cc1occc1CNC(=O)C1(C)CCCN(C(=O)c2ccccc2)C1 (centres undefined) | 10.24 |
| COc1ccc(CN2CCCn3cncc3C2)cc1Cn1cncn1 | 17.87 |
| CNC(=O)CCS(=O)(=O)Cc1nnnn1-c1ccccc1 | 7.116 |
| COC(=O)CC1CN(Cc2ccn(-c3ccc(F)cc3)n2)CCO1 (centres undefined) | -16.13 |
| COc1ccc(CN(C)CC(=O)NC2(C)CCS(=O)(=O)C2)cc1F (centres undefined) | -5.934 |
| Cc1ccc(-c2cccc(-c3ccn(CCN4CCCC4)n3)c2)nn1 | -8.933 |
| CSc1ccsc1C(=O)NS(=O)(=O)c1cnn(C)c1 | -33.43 |
| O=C(c1cnc(OCC(F)(F)F)c(Cl)c1)N1CCc2ccc(O)cc2C1 | -3.134 |
| Cc1nn(C)c(C)c1OCC(=O)N1CCC(O)(C(F)(F)F)CC1 | -15.17 |
| CC(=O)NCCNc1cc(C)nc2cc(C)nn12 | -17.81 |
| Cc1cnn(-c2ccc(C(=O)N3CCN(C)CC3C)cc2)c1 (centres undefined) | -5.131 |
| CCC(Nc1nnnn1-c1ccccc1)C(=O)NCc1ccsc1 (centres undefined) | 4.065 |

| SMILES | Percent Effect [%] |
| --- | --- |
| CNCC[C@H]1CC(C)(C)Oc2ccc(OC)cc21 | 108.6 |
| CC(=O)N1CCC2(CCN(C(=O)c3ccc(Cl)c(C(F)(F)F)c3)CC2)C1 | -5.245 |
| COc1cccc2c1N(CC(=O)Nc1ccc(Br)cn1)CCC2 | -18.77 |
| O=C(O)c1ccccc1-c1ccc(CN2CCC(CO)C2)cn1 (centres undefined) | 95.58 |
| COc1ccc(CNC(=O)N2CCN(C)[C@@H]3CS(=O)(=O)C[C@@H]32)cc1 | 5.272 |
| c1cnn(CC2CCCN2Cc2noc(C3CC3)n2)c1 (centres undefined) | 88.48 |
| O=c1oc(-c2cccs2)nn1CC(O)c1ccc(F)cc1 (centres undefined) | -3.645 |
| CN(Cc1cccnc1)Cc1cn2c(n1)CN(C1CCOCC1)CC2 | 108.1 |
| COc1ccc(C(C)NS(=O)(=O)c2ccc3c(c2)CCC(=O)N3)cc1F (centres undefined) | 13.2 |
| CN1CCCN(c2cnn(Cc3ccc(C(C)(C)C)cc3)c(=O)c2)CC1 | 10.83 |
| O=C(C1=CC2(CCN(CCO)CC2)c2ccccc21)N1CCCC1.O=C(O)C(F)(F)F | -8.81 |
| Cc1nc(C)n(C2CCCN(C(=O)c3nc(C)n4ccccc34)C2)n1 (centres undefined) | -12.32 |
| O=C(c1cnc(NCC2CCCO2)c(Cl)c1)N1CCCCC1 (centres undefined) | 21.16 |
| c1cnc2c(C3CCN(Cc4ccsc4)CC3)n[nH]c2n1 | -13.91 |
| CCN(CC)C(=O)CNC(=O)c1cnc(-c2ccccc2)nc1 | 0.8892 |
| COc1ccc2c(c1)CC(NCc1cccc(CO)c1)CC2 (centres undefined) | -7.175 |
| CC(=O)NC1CCN(C(=O)Nc2cccc(SC(F)F)c2)CC1 | -5.711 |
| CN(C)c1nc(N)nc(CN2CCCC2c2ccsc2)n1 (centres undefined) | 99.77 |
| Cc1cnn(CCNCC(=O)NCc2ccccc2)c1 | 3.726 |
| CC(=O)NC(C)C1=CCCN(Cc2ccc(C(=O)O)cc2)C1 (centres undefined) | -17.16 |
| CC(=O)N1C[C@@H](c2ccsc2)[C@@H]2CN(Cc3cccc(Cl)c3)CC[C@@H]21 | 2.234 |
